Pf Dd2 growth: Plasmodium falciparum Dd2 growth inhibition | P. falciparum Dd2 growth, SYBR Green, 72 h | Potency, µM (top dose mostly 28.9 µM), most hits filed as inhibitors | actives 4.3% (n = 120,000) | AID 1347417; active = well fitted inhibition curve with a large enough effect; note: nearly all actives have a fitted effect of over 65% in size
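Readout: SYBR Green fluorescence, 485 nm excitation, 535 nm emission, after ~16 h lysis at 37C. Before that, Dd2-infected red cells (2.5% hematocrit) grew 72 h with compound, 29 uM top final concentration.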
Hits are given with their value; i = inactive. Only a selection was taken, and hits are over-represented in it overall.

SMILES | Pf Dd2 growth
N#Cc1ccccc1CN1CCNc2nc(COc3ccccc3)n(Cc3ccccc3)c2C1=O | i
CCN(CC)c1cc(C)c2cc(NC(=O)/C=C/c3ccccc3Cl)ccc2n1 | 10µM
O=C(CC1COCCN1C(=O)CCn1ccccc1=O)N1CCCCCC1 (stereo not drawn) | i
O=C(NCCCc1ccccc1)C1CN(c2ccc(Cl)cc2)C(=O)N1 (stereo not drawn) | i
O=C(O)c1ccc2nc(-c3cc4cc(F)ccc4oc3=O)[nH]c2c1 | i
Cc1oc2ncnc(N3CCCCC3)c2c1C(=O)NCC1CCN(Cc2cccc(F)c2)CC1 | i
Cc1noc(C)c1-c1cc2c(cc(-c3ccccc3)n2C)c(N2CCOCC2)n1 | i
CS(=O)(=O)N1CCCC(C(=O)NC2CCN(Cc3ccccc3)CC2)CCNC(=O)CC1 (stereo not drawn) | i
O=C(C[C@H]1NC(=O)c2ccccc2NC1=O)Nc1cccc2ncccc12 | i
Cc1nc(Cn2nc(C3CCCNC3)n(-c3ccccc3)c2=O)cs1 (stereo not drawn) | i
Cc1ccccc1-c1nn(-c2ccc(F)cc2F)cc1CN1CCCC1CCO (stereo not drawn) | 7.9µM
COc1ccc(NC(=O)c2ccco2)cc1NC(=O)C(C)(C)Oc1ccc(Cl)cc1 | 10µM
COc1cc2c(cc1NS(C)(=O)=O)C(c1cccc3c1OCO3)CC(=O)N2 (stereo not drawn) | i
NC(=O)CCNC(=O)[C@@H]1C[C@@H](NS(=O)(=O)c2cccs2)CCN1C(=O)COCC(=O)O | i
COC(=O)c1c(NC(=O)COc2cccc(C(F)(F)F)c2)sc2c1CCCC2 | i
Cc1ccc(C(=O)NC2CCN(c3cc(-c4cccs4)[nH]n3)CC2)c(C)c1 | i
CCN(CC)CCNC(=O)c1cn(CC)c2ccc(S(=O)(=O)N3CCc4ccccc4C3)cc2c1=O | i
COc1ccc(C(=O)N2CCN(C(=O)COc3ccc(Br)cc3)CC2)cc1OC | i
CCN(CC)CC[C@H]1CN(C(=O)c2ccc(OC)cc2)CC[C@H]1CC(=O)O | i
Cc1cc(C)n(CCCN(C)C(=O)c2cn(Cc3ccc(F)cc3)nn2)n1 | i
COCc1ncc(C)n1C1CCN(C(=O)C2CCC2)CC1 | i
COc1ccccc1CCNC(=O)c1ccc2c(c1)c(C)c(C)n2Cc1ccc(Cl)cc1 | i
COc1cccc(-c2ccc(NC(=O)C3CCCN(Cc4cc(C(C)C)n[nH]4)C3)cc2)c1 (stereo not drawn) | 11µM
CCc1nc(-c2c3n(c(=O)n(CC(=O)NCc4ccccc4)c2=O)CCCC3)no1 | i
CCOC(=O)CC1COCCN1C(=O)c1cn(Cc2ccc(F)cc2Cl)nn1 (stereo not drawn) | i
SMILES | Pf Dd2 growth
CCN1CCN(c2ccc(-c3nc(CCCc4ccccc4)no3)cn2)CC1 | 10µM
CC(C)C(=O)N1CCC2(CC1)OC(=O)N(Cc1ncccn1)C2(C)c1ccccc1 (stereo not drawn) | i
COc1ccc(Cn2c(SCc3ccc(C(=O)NCc4ccc(C)cc4)cc3)nc3cccnc32)cc1 | 10µM
O=C(Nc1cccc(-c2nnc3n2CCCC3)c1)c1cc(C2CC2)[nH]n1 | 3.98µM
Cc1ccc(NC(=O)[C@@H]2CNC[C@H](C(=O)N3CCN(CCO)CC3)C2)cc1 | i
Fc1ccc(-c2cnc([C@@H]3COCCN3Cc3ccncc3)[nH]2)cc1 | i
CCn1cc(C(=O)NCc2ccccc2Cl)c(=O)c2cc(S(=O)(=O)N3CCCCC3)ccc21 | i
Cc1ccc(-c2nc(-c3nnn4c3COC(c3ccccc3Cl)C4)no2)s1 (stereo not drawn) | i
CCc1ccccc1NC(=O)Cn1c(=O)ccc2cc(S(=O)(=O)N3CCCC3)ccc21 | i
CN1[C@@H](CCC(=O)NCc2ccc(F)cc2)CNC(=O)[C@@H]2[C@H]1CCN2Cc1ncc[nH]1 | i
CCOc1ccccc1NC(=O)c1c(NCc2ccc(C)o2)sc2c1CCCCC2 | 13µM
CCOc1ccccc1NC(=O)c1nn(-c2ccc(OC)cc2)c(=O)c2c1c1ccccc1n2C | i
CNC(=O)[C@H]1C[C@H](Oc2cccnc2)CN1C(=O)NCc1ccc(F)cc1 | i
COC[C@@H]1CN(C(=O)c2cccc(F)c2)C[C@H]1C(N)=O | i
Cc1ncc2c(c1CNC(=O)c1cccc(OC(F)F)c1)CCNC2 | i
COc1ccc(C(=O)Nc2ccc(S(=O)(=O)N(Cc3ccccc3)c3ccccc3)cc2)cc1 | i
COc1ccc(NC(=O)C2CC(=O)N(c3n[nH]c4ccccc34)C2)c(OC)c1 (stereo not drawn) | i
CCCOC(=O)N1CCCC2(CCC(=O)N(Cc3ccccc3)C2)C1 (stereo not drawn) | i
COc1ccc(OC)c(C2NC(=O)NC(C)=C2C(=O)Nc2ccc(F)cc2)c1 (stereo not drawn) | i
COc1ccccc1N1CCN(C(=O)CSc2nc3ccccc3nc2Cc2ccc(C)cc2)CC1 | i
CCc1cccc2c(C(CC(=O)NC(C)C(C)C)c3ccc(OC)c(OC)c3)c[nH]c12 (stereo not drawn) | i
O=C(CC(c1ccccc1)c1ccccc1Cl)N(Cc1cccnc1)C1CC1 (stereo not drawn) | 12.6µM

Screening data (PubChem BioAssay)
